Screens deposited in PubChem by National Center for Advancing Translational Sciences (NCATS).
Mm-Cpn inhibitor: M. maripaludis TRiC chaperonin inhibition | purified Mm-Cpn ATPase, ADP Transcreener TR-FRET | Potency, µM (series often up to 76.9 µM), usual class: inhibitors | hit rate 0.031% among 330,000 | AID 504842; active = well fitted inhibition curve with a large enough effect; inconclusive = small, poorly fitted or top-dose-only effect; note: nearly all actives have a fitted effect of over 80% in size
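Compound-treated chaperonin, 25 nM final, turns over 10 uM ATP at 37°C for 30 min following a 10 min preincubation; ADP generated competes with ADP-d2 for Eu-cryptate antibody, lowering FRET.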
gsp agonist: gsp mutant agonism; hit rate 0.13% among 340,000; Potency, µM (top dose mostly 76.9 µM), hits mostly activators; gsp mutant cells, cAMP HTRF, 30 min; active = well fitted activation curve with a large enough effect; inconclusive = small, poorly fitted or top-dose-only effect, or another doubt; inactive = no such curve, though single readings can be large or run the other way; cell line not stated here;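 note: phosphodiesterase inhibitor Ro 20-1724 added with compounds to block cAMP breakdown; nearly all actives have a fitted effect of over 60% in size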
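Cells in DMEM/10% FBS with G418 were pretreated with compounds in DMSO plus […] (300 uM stock) for 30 min at 37C. cAMP was measured by HTRF (cAMP-d2 plus anti-cAMP antibody-K) after 30 min at room temperature.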
gsp antag: antagonizes gsp, the McCune-Albright syndrome mutation; gsp-mutant cells, cAMP HTRF, 30 min; Potency, µM (doses to about 76.9 µM), actives largely listed as inhibitors; hit rate 0.4% among 340,000; AID 624288; calls by dose curve; cell line not stated here;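 note: intracellular cAMP measured with PDE inhibitor Ro 20-1724 present during compound exposure; nearly all actives have a fitted effect of over 65% in size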
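Cells in G418 medium, seeded 16-24 h, 37C; buffer exchange to DPBS + 1 mM CaCl2, 0.5 mM MgCl2, 0.05% BSA; cpds in DMSO + […] (300 uM stock), 30 min 37C; HTRF cAMP detection.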
TSHR antag: antagonists of human thyroid stimulating hormone receptor. TSHR-expressing cells, TSH-stimulated cAMP HTRF, 2 h; stronger effect = lower value. activity change, negative = inhibition, % at 11.5 µM. hit rate 0.2% among 330,000. AID 504810;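 active = activity change below a set negative limit, meaning inhibition stronger than a set level, cut at about -70% in these data; inconclusive = activity change between two set negative limits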
Target sequence (P16473 whole entry, looked up): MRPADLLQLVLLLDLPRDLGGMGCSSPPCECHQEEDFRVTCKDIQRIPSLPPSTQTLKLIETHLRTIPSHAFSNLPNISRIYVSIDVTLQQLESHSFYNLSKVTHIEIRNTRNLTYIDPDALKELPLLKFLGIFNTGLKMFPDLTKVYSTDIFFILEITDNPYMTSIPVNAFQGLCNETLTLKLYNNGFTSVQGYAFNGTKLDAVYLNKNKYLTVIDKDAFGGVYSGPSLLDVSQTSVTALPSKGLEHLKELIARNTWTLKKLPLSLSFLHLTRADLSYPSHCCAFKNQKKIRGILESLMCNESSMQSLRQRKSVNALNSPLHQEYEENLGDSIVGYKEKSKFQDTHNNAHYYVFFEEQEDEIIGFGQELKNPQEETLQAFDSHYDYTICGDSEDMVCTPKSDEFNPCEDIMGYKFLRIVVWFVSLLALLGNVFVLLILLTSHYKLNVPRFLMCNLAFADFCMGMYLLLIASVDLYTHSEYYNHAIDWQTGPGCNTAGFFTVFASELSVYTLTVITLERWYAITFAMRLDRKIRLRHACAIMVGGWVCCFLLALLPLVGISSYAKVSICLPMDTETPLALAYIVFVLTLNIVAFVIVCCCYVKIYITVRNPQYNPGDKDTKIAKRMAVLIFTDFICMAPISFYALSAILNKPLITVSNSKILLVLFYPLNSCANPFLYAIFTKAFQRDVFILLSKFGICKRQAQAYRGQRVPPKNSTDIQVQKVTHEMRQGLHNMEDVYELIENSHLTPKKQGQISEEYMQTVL
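TSHR-expressing cells, 200/well, pre-treated with compound, then stimulated with EC80 TSH (4nM final) for 2 hours at 37 deg C. cAMP measured by competitive HTRF: anti-cAMP cryptate antibody in lysis buffer plus cAMP-d2, read after 30 minutes at room temperature.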
CCT modulator: changes cytosolic chaperonin activity. hit rate 0.3% among 360,000. activity change, % (test concentration not listed), hits read low. purified chaperonin ATPase assay, HTRF ADP detection, 30 min; in the data active = activity change below about -30%
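TRiC at 40 or 20 nM final (batch-dependent) in 30 mM Tris pH 7.4, 100 mM KCl, 5 mM MgCl2, 1 mM DTT, with compound at single 76 uM and 10 uM ATP, 30 min at 37 deg C. ADP detected by HTRF Transcreener, 665/615 ratio.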
uPA surface inh: inhibitors of cell surface uPA generation; Potency, µM (top dose mostly 38.3 µM), actives largely listed as inhibitors; AID 540303; cell surface uPA generation assay, qHTS; hit rate 0.31% among 330,000; active = well fitted inhibition curve with a large enough effect; inconclusive = small, poorly fitted or top-dose-only effect; inactive = no such curve, though single readings can be large or run the other way; tested in mouse RAW 264.7 cells; note: nearly all actives have a fitted effect of over 55% in size
Numbers stand for hits; – = inactive; ? = inconclusive; · = no result shown; [ ] = dose if it differs, or a comment. Hits are enriched below; roughly 1.2% of the tested compounds scored in any of these assays.

SMILES | Mm-Cpn inhibitor | gsp agonist | gsp antag | TSHR antag | CCT modulator | uPA surface inh
Cc1nc(NC(=O)C(Cl)Cl)sc1C(=O)N(C)C | – | – | – | – | – | –
O=C(NCCCN1CCOCC1)c1ccc2c(c1)N(Cc1ccc(Cl)cc1)C(=O)c1ccccc1S2=O (centres undefined) | – | – | – | -97 | – | –
CCOC(=O)C1CCCN(S(=O)(=O)c2ccccc2)C1 (centres undefined) | – | – | – | – | – | –
Cc1cc(C(=O)CSc2nc3ccccc3[nH]2)c(C)n1CC1CCCO1 (centres undefined) | – | – | 32µM | ? | – | –
O=C(CSc1ncn[nH]1)N1N=C2/C(=C/c3ccccc3)CCCC2C1c1ccccc1 (centres undefined) | – | ? | 35µM | – | – | –
COc1cc(-c2nc3c[n+](CC(=O)c4ccccc4)ccc3n2C)cc(OC)c1OC | – | – | – | – | – | –
Cc1ccccc1N(CC(=O)NC1CCCC1)C(=O)CS(=O)CC(=O)Nc1ccc2c(c1)OCO2 (centres undefined) | – | – | – | – | – | –
Cc1onc(-c2ccccc2)c1C(=O)O/N=C(\N)c1ccc([N+](=O)[O-])o1 | – | – | – | – | – | 4.5µM
NC(=O)c1ccccc1N/C=C1\CCCCC1=O | – | – | 50µM | – | – | –
CCOc1ccc(/C=N/NC(=O)c2ccc(O)cc2)cc1CN1CC2CC(C1)c1cccc(=O)n1C2 (centres undefined) | – | · | 39.8µM | – | – | –
NC(=S)n1[nH]c(-c2ccc([N+](=O)[O-])cc2)c(N=Nc2cccc(Cl)c2)c1=O | – | – | 25µM | ? | – | –
N#C/C(N=Nc1ccccc1O)=N\Nc1ccccc1O | – | · | 35µM | ? | – | ?
COc1ccccc1NC(=O)N1CCN(c2ccnc3cc(Cl)ccc23)CC1 | – | –[15.4 µM] | 35µM | – | – | –
CC(C)CN(C(=O)COC(=O)c1cc(=O)[nH]c2ccccc12)c1c(N)n(Cc2ccccc2)c(=O)[nH]c1=O | · | – | – | · | -30.1 | –
Cc1ccc(C2=N/C(=C\c3ccc(F)cc3)C(=O)N2)cc1 | – | – | – | – | -44 | –
Cc1ccc(CN2C(=O)c3ccccc3Sc3ccc(C(=O)NCCN4CCOCC4)cc32)cc1 | – | – | – | -136 | – | ?
Cc1nc2sc(C(c3ccco3)N3CCN(c4ccc(F)cc4)CC3)c(O)n2n1 (centres undefined) | – | – | – | – | – | –
COc1ccc2[nH]c(C(=O)Nc3ncc(C)cc3Br)cc2c1 | – | ? | – | – | – | –
CCC(=O)N1CCc2cc(S(=O)(=O)CCC(=O)NC3CCCCC3)ccc21 | – | – | – | – | -75 | –
COc1cc(C(=O)N/N=C/c2cn(Cc3ccccc3)c3ccccc23)ccc1O | – | –[15.4 µM] | – | – | – | –
O=C(NCCc1ccccc1)c1cccnc1N1CCCCCC1 | – | – | – | -80.4 | – | –
NC(=O)C1CCN(C(=O)c2ccc3ncsc3c2)CC1 | · | – | · | · | – | ·
O=C(O)CCn1cc(/C=C\C(=O)c2ccc(Cl)cc2)c(-c2cccc(Br)c2)n1 | – | – | ? | – | – | –
CCCCCCn1c(N2CCC(C(N)=O)CC2)nc2c1c(=O)n(C)c(=O)n2C | – | ? | – | – | – | –
CN(Cc1ccc(F)cc1)C(=O)COc1ccccc1-c1ccccc1 | – | – | – | – | – | –
SMILES | Mm-Cpn inhibitor | gsp agonist | gsp antag | TSHR antag | CCT modulator | uPA surface inh
O=C(N/N=C/c1cccc2ccccc12)c1ccncc1 | – | – | – | – | – | –
CCOC(=O)N1CCN(c2ccc(C(=O)c3ccccc3)cc2F)CC1 | – | – | 32µM | – | – | –
CC1CCCC(C)N1C(=O)Cn1nnc(-c2ccccc2)n1 (centres undefined) | – | 16µM | – | – | – | –
O=C(N/N=C/c1ccccc1O)c1ccncc1 | – | · | – | – | – | 7.1µM
Cc1ccc(-c2nn(CCC(=O)O)cc2/C=C\C(=O)c2ccc(Br)cc2)cc1 | – | – | ? | – | – | 6.3µM
COc1cc2cccc(OC)c(=O)c2c(O)c1OC | – | – | – | – | – | –
Cc1cc(C)c(S(=O)(=O)N2CCN(S(=O)(=O)N3CCC(C)CC3)CC2)c(C)c1 | – | –[15.4 µM] | – | – | -49 | –
O=C(CCc1nc2ccccc2c(=O)[nH]1)OCC(=O)N1CCN(S(=O)(=O)c2ccccc2)CC1 | – | – | – | – | – | –
CCOC(=O)C1CCCN(S(=O)(=O)c2c(C)c(C)cc(C)c2C)C1 (centres undefined) | – | – | 7.1µM | – | – | –
Cc1ccc(CNC(=S)N(C)C)cc1 | – | –[15.4 µM] | – | – | – | –
CCN1CCN(C(=O)c2ccc(-c3nc4ccccc4s3)s2)CC1 | – | – | – | – | – | ?
Cc1cc2c(cc1C)-c1c(ssc1=Nc1ccc(S(N)(=O)=O)cc1)C(C)(C)N2 | – | – | ? | – | – | ?
COc1ccc2c(-c3ccc(OCCN4CCCCC4)cc3)c(-c3ccccc3OC)sc2c1 | – | · | – | – | – | ?
O=C1c2ccccc2S(=O)(=O)c2cc(N3CCOCC3)ccc21 | · | – | – | · | – | 2.5µM
CC1CCCC(C)N1C(=O)CSCc1ccc(Cl)cc1 (centres undefined) | – | – | 35µM | – | – | ·
COc1ccc(S(=O)(=O)Nc2cc(SCC(=O)O)c(O)c3ccccc23)cc1 | – | ? | – | – | – | 11µM
S=c1[nH]nc(-c2ccncc2)n1/N=C/c1cccc2ccccc12 | – | · | · | – | · | ·
CCC(=O)N1CCc2cc(S(=O)(=O)CCC(=O)NCc3ccccc3OC)ccc21 | ? | – | – | – | -57 | –
CNC(=O)c1c(NC(=O)C2=COCCO2)sc2c1CCC(C)C2 (centres undefined) | – | – | ? | – | – | ?
O=C(Nc1ccccc1C(=O)NC(Cc1ccc(O)cc1)C(=O)O)c1ccccc1 (centres undefined) | – | – | – | – | -36 | –
c1ccc(-c2cn3c(n2)-c2ccccc2C3)cc1 | – | – | – | – | – | 6.3µM
COc1ccc(NC(=O)C2(C)CCN2C(=O)C(C)C)cc1F (centres undefined) | · | · | · | · | -36 | ·
O=C(Oc1ccc(N2C(=O)CCC2=O)cc1)c1ccccc1Cl | – | – | – | – | – | –
O=C(CCS(=O)(=O)c1ccc(Br)cc1)NC1CCCC1 | – | 4µM | – | – | – | ·
CCN(CC(=O)NC(C)C)C(=O)C(CCSC)NC(=O)c1ccccc1OC (centres undefined) | – | –[15.4 µM] | · | – | – | –
Cc1cc2c(s1)c1cnn(-c3ccccc3)c(=O)c1n2C | – | · | · | – | · | –
